# Laboratory results taken from PubChem BioAssay (NCI).
# Compounds without any hit were thinned out: in the full panel of roughly 83,000, 20% have a hit.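 Method: cells in 96-well plates; compound added at one concentration; 48 h incubation; percent growth measured; values under 10 scored active.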 Unmarked numbers belong to inactive results. The source made the active and inactive calls.
# Legend:
# Experiment in all cases: NCI-60 one-dose screen, 48 h (100 = growth as untreated, 0 = no growth, -100 = all killed)
# Conditions in all cases: 10 µM unless noted
# [1] = system: HCT-15 colon
# [2] = system: HT29 colon
# [3] = system: SNB-75 CNS
# [4] = system: SNB-19 CNS
# [5] = system: U251 CNS
# [6] = system: PC-3 prostate
# [7] = system: SK-MEL-5 melanoma
# [8] = system: UACC-62 melanoma
# [9] = system: SK-MEL-28 melanoma
# [10] = system: SK-MEL-2 melanoma
# [11] = system: EKVX NSCLC
# [12] = system: SN12C renal
# [13] = system: UO-31 renal
# [14] = system: TK-10 renal
# [15] = system: ACHN renal
# [16] = system: CAKI-1 renal
# [17] = system: CCRF-CEM leukemia
# [18] = system: MOLT-4 leukemia
# [19] = system: A498 renal
SMILES,growth [1] [%],growth [2] [%],growth [3] [%],growth [4] [%],growth [5] [%],growth [6] [%],growth [7] [%],growth [8] [%],growth [9] [%],growth [10] [%],growth [11] [%],growth [12] [%],growth [13] [%],growth [14] [%],growth [15] [%],growth [16] [%],growth [17],growth [18] [%],growth [19] [%]
CN(C)c1ccc(/C=C/C(=O)c2ccc(NC(N)=O)cc2)cc1,84.9,95.2,67.4,80.1,69,98.4,97.6,92.2,104,103,89.3,93.3,68.3,97.7,103,87.8,92.8%,91.7,
COC(=O)c1ccccc1C(=O)c1c(C)cc(C)cc1C,101,93.8,96.5,103,91.2,90,101,92.5,94.9,94,109,99.9,92.9,88.3,101,96.4,99.2%,87.9,88.9
COc1cccc(N=CNc2cccc(OC)c2)c1,85.2,99.6,90.8,103,95.9,84.2,99,56.4,106,86.3,99.4,101,,113,86.2,87.7,94.7%,90.9,93.2
S=C(NCc1ccccc1)N1CCC(CCCC2CCN(C(=S)NCc3ccccc3)CC2)CC1,99.8,95.9,101,94.5,98.3,89.5,58.8,79.1,119,114,83.5,96.8,84.4,108,93.1,86.6,88.8%,88.5,121
CCC(C)c1c(N)n(S(=O)(=O)c2ccc(C)cc2)oc1=O (stereo not given),100,93.5,88.9,106,104,94.3,100,101,119,107,121,106,89.5,101,99.9,96.5,112%,109,113
Cc1cc(C(=O)c2ccccc2)cc(C)c1O,96.4,113,87.8,120,98.1,93.5,104,108,115,118,112,106,84,123,99.8,,-22.1% (active),,
COc1cc(OC)c2cc(C(=O)c3ccc(C#N)cc3)c(=O)oc2c1,105,104,85.5,88.5,105,107,97.6,91.8,99.5,103,110,81.6,84.7,97.7,95.2,84.6,101%,103,99.1
CCN(CC)CCOC(=O)Nc1c(C(C)C)cccc1C(C)C,106,92.8,110,99.6,107,95.5,95.7,93.3,111,124,106,105,83.1,105,105,88.9,98.4%,105,118
O=C(O)CCCCCNC(=O)OCc1ccccc1,103,108,74,105,94.9,95.3,111,101,106,119,98.1,97,72.9,109,101,,0.55% (active),110,103
CCOC(=O)/C(O)=C(\C=N\C(=S)Nc1ccc(Cl)c(Cl)c1)C(=O)OCC,89.3,92.8,82,104,98.2,86.9,91.7,88.4,109,116,82.8,93.4,70.9,117,96.3,89.2,97.7%,76.5,101
NCCCN1CCCC1=O,116,112,116,95.3,108,96.9,100,96.4,111,117,122,97.5,,100,113,109,114%,97.1,103
C1CCc2onc(-c3noc4c3CCCCC4)c2CC1,103,103,112,98,107,102,101,102,112,120,106,95.6,91.1,108,113,95.6,99.3%,102,146
COC1OC(COC(C)=O)C(OC(C)=O)C(OC(C)=O)C1OC(C)=O (stereo not given),97.2,95.5,95.7,102,102,87.2,117,86.5,94.2,101,93,101,99.3,104,,,95.9%,96.3,88.8
O=C(Nc1ccc([N+](=O)[O-])cc1)C(=O)Nc1ccc([N+](=O)[O-])cc1,101,91.5,116,99.6,81.2,90.5,100,97,115,97,103,102,89.1,98.5,107,98.1,101%,101,100
Cc1[nH]c(=S)[nH]c(=O)c1C,99.4,104,93.4,103,92.4,102,100,105,110,107,109,106,96.4,107,96.6,103,96.9%,89.3,110
COC(c1ccc2c(c1)OCO2)C(C)Br (stereo not given),103,88.8,76.6,101,96.9,69.3,104,94.6,103,101,90.3,100,91.8,85.8,102,83.7,93.3%,91.6,95.6
